This is an account of results in PubChem BioAssay (NCI).

This is part of a sample that, as a whole, favours compounds with a hit. Of some 83,000 tested, about 20% had one in any assay.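 The endpoint reported here, percent growth, reads 100 for growth as untreated, 0 for no net growth and -100 for all cells dead.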 Activity calls are given as the source filed them. How the source made its calls: active means growth percent below 10; inactive means the rest.

This experiment concerns SK-MEL-28 melanoma. The experiment can be described thus: NCI-60 one-dose screen, 48 h (100 = growth as untreated, 0 = no growth, -100 = all killed). Conditions: 10 µM unless noted.
`CC1(C(=O)O)CCC(N)(C(=O)O)C1(C)C` (stereo unspecified): the growth was 109% (inactive).
With `O=C(Nc1cccc(F)c1)c1cc(=O)[nH]c2cc(Br)ccc12` the figure was 62.3% (inactive); with `N#Cc1c(Cl)nc(SCC2CO2)nc1-c1ccccc1` (stereo unspecified), 114% (inactive); with `CC1Cc2c(Cl)ncnc2N(C)c2ccc(Cl)cc21` (stereo unspecified), 20.6% (inactive).
Turning to `CCCc1cc2cc(-n3nc(C)c4c3CC(C)(C)CC4=O)cc(NC3CCSCC3)c2c(=O)[nH]1`, the growth is 68.6% (inactive).
Take `O=C(O)c1cn(C2CC2)c2cc(N3CCN(Cc4cc(Cl)ccc4O)CC3)c(F)cc2c1=O`: the growth is 71.7% (inactive).
With `COc1ccc2nc3cc(Cl)ccc3c(Nc3ccc(O)c(CN4CCCC4)c3)c2c1` the figure was 82.9% (inactive); with `COc1ccc(C(=O)c2nccc3cc(OC)c(OC)cc23)cc1OC`, 90.7% (inactive).
With `CC1Cc2c(Cl)ncnc2N(C)c2ccc(O)cc21` (stereo unspecified) the figure was 27.8% (inactive); with `COc1ccc(-c2cc(-c3ccccc3)nc(NCCNc3ccnc4cc(Cl)ccc34)n2)cc1`, -92.8% (active).
On to `Cn1cc(-c2noc(C(=O)c3cn(C)c4ncc(Br)cc34)n2)c2ccccc21`, for which the growth is 101% (inactive).
With `O=C1CN(Cc2ccc(C(=O)NO)cc2)C(=O)[C@@H](Cc2ccccc2)N1` the figure was 105% (inactive); with `O=C1/C(=C/c2ccc(OCc3ccccc3)cc2)Oc2cc(OCCN3CCCCC3)ccc21`, 78.4% (inactive); with `COC(=O)[C@@H](NC(=O)NC(=O)NC(=O)CI)C(C)C`, 91.7% (inactive).
Consider `c1ccc2c(c1)CN(CCCN1CCOCC1)C2`, for which the growth is 105% (inactive).
In the case of `Clc1ccccc1/C=N\Nc1ccccn1`, the growth was 99.2% (inactive).
